The values below come from PubChem BioAssay AID1626 (SRMLSC, 2009).

Structures are written as SMILES. Among all 220,000 compounds or so, about 2,000 (0.91%) were called active. About 2% were inconclusive and are not listed. Rule as the data show it: inconclusive = inhibition above about 80% without an active follow-up result; inactive = below that; test concentration not stated here. Only a sample is shown. Entries with a potency or affinity are not part of this list.

This assay is described as follows: M. tuberculosis H37Rv growth inhibitors, H37Rv strain (AID 1626).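 Also: bacteria incubated seven days before Alamar blue readout; 0% = bacteria only wells and 100% = bacteria with antibiotic wells.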 Conditions: active compounds read high, concentration not given here.
Broadly, the inhibition is the change of the read-out against control, counted positive when it falls. Take `CC(OC(=O)CCC(=O)c1cccs1)C(=O)Nc1ccc(Cl)cn1` (stereo not given): the inhibition is 2.41% (inactive).

In the case of `OC1CCN(c2cc(-c3ccccc3)nc3cc(-c4ccc(F)cc4)nn23)CC1`, the inhibition was 5.18% (inactive).

For `Fc1ccc(-c2cc3nc(-c4ccccc4)cc(N4CCOCC4)n3n2)cc1`, the inhibition is 1.89% (inactive).

In the case of `O=C(O)C(Oc1ccc2c3c(c(=O)oc2c1)CCC3)c1ccccc1` (stereo not given), the inhibition was -10.3% (inactive).

In the case of `Cc1nnc(SCC(=O)Nc2ncc(S(=O)(=O)c3ccc([N+](=O)[O-])cc3)s2)s1`, the inhibition is -0.12% (inactive).

On to `Cc1ccc(Nc2nnc(SCC(=O)Nc3ncc(S(=O)(=O)c4ccc([N+](=O)[O-])cc4)s3)s2)cc1`, for which the inhibition was 0% (inactive).

As to `COc1ccc(OCC(O)CNC(=O)Nc2cc(C)cc(C)c2)cc1` (stereo not given), the inhibition is -16.7% (inactive).

As to `CCOC(=O)C(Cc1ccccc1)C(=O)Nc1ccccc1C` (stereo not given), the inhibition is -5.73% (inactive).

On to `CCOC(=O)C(Cc1ccccc1)C(=O)Nc1ccc(NC(=O)C(Cc2ccccc2)C(=O)OCC)cc1` (stereo not given), for which the inhibition was 3.39% (inactive).

Turning to `COC(=O)c1cn(NC(=O)Cc2cccc(OC)c2)c(=O)c2ccccc12`, the inhibition is 3.66% (inactive).

Take `CC1CCN(S(=O)(=O)N2CCC(C(=O)NCc3cccs3)CC2)CC1`: the inhibition is -4.64% (inactive).

As for `Cc1cc(C(=O)COc2ncnc3sccc23)c(C)n1C`, the inhibition is -3.73% (inactive).

Turning to `Cc1noc(-c2ccccc2OC(=O)c2ccccc2)n1`, the inhibition is 1.9% (inactive).

As to `COC(=O)c1ncccc1SC`, the inhibition was -0.23% (inactive).

Turning to `COC(=O)c1cc(Sc2c(Cl)cccc2Cl)ccn1`, the inhibition was 34% (inactive).

With `S=C(NCc1ccco1)Nc1ccc(Br)cc1Cl`, the inhibition was 4.87% (inactive).

For `O=c1cc(-c2ccccc2)c2ccccc2[nH]1`, the inhibition was -8.75% (inactive).

As to `O=C(c1c[nH]cc1-c1ccccc1)c1cccc2ccccc12`, the inhibition is -3.22% (inactive).

With `COc1ccc(C(CC(=O)Nc2ccccc2OC)n2cccc2)cc1` (stereo not given), the inhibition was 3.19% (inactive).

With `CCOC(=O)N1CCN(C(=O)CN(c2ccc(OC)cc2)S(C)(=O)=O)CC1`, the inhibition is -8.65% (inactive).

On to `CCn1c(=O)c(C(=O)NC(C)C)c(O)c2ccccc21`, for which the inhibition is 0.51% (inactive).

With `O=S(=O)(Nc1ccccc1)c1ccc(-c2csnn2)cc1`, the inhibition is 8.85% (inactive).

Consider `CCN(CC)C(=O)CN(c1cc(Cl)ccc1OC)S(=O)(=O)c1ccc(C)c([N+](=O)[O-])c1`, for which the inhibition is 4.94% (inactive).

On to `O=C(NCc1nnc2c3ccccc3c(-c3ccccc3)nn12)c1ccccc1Cl`, for which the inhibition is 17.6% (inactive).

Consider `O=C(COc1ccc(Cl)cc1)NCc1nnc2c3ccccc3c(-c3ccccc3)nn12`, for which the inhibition is 32.3% (inactive).

In the case of `CCn1nc(C(=O)NCCc2ccc(S(N)(=O)=O)cc2)c2ccccc2c1=O`, the inhibition was -2.56% (inactive).

For `COc1cc(OC)c2c(-c3ccccc3)cc(=O)oc2c1C(CCN1CCN(c2ccccc2)CC1)c1ccc(N(C)C)cc1` (stereo not given), the inhibition is 13.6% (inactive).

As for `COc1ccc(C(CCN2CCCC2)c2c(OC)cc(OC)c3c(-c4ccccc4)cc(=O)oc23)cc1` (stereo not given), the inhibition is 64.5% (inactive).

Take `COc1ccc(C(CCN2CCN(c3ccccc3)CC2)c2c(OC)cc(OC)c3c(-c4ccccc4)cc(=O)oc23)cc1` (stereo not given): the inhibition was 6.72% (inactive).

In the case of `COc1cc(C(CCN2CCCCC2)c2c(OC)cc(OC)c3c(-c4ccccc4)cc(=O)oc23)cc(OC)c1OC` (stereo not given), the inhibition is 10.2% (inactive).

As to `CC(C)CCn1nnnc1C(C(C)C)N1CCC(C(N)=O)CC1` (stereo not given), the inhibition was -6.25% (inactive).

For the compound `CC(/C=C/c1ccco1)=N\NC(=O)c1cc(C)[nH]n1`, the inhibition is -12% (inactive).

Take `O=C(Nc1ccccc1O)c1cc(S(=O)(=O)N2CCOCC2)ccc1Cl`: the inhibition is 6.89% (inactive).

Turning to `NNc1nc(-c2ccccc2)cs1`, the inhibition is 4.39% (inactive).

Consider `Fc1ccc(/C=C\c2nccc3c2[nH]c2ccccc23)cc1`, for which the inhibition is 8.94% (inactive).

`Cc1ccc(/C=C\c2nccc3c2[nH]c2ccccc23)cc1`: the inhibition was 42.1% (inactive).

As for `Cc1ccc(/C=N/NC(=O)Cn2nnc(N)n2)cc1`, the inhibition is -5.78% (inactive).

As for `CCC(C)[C@H](NC(=O)NCCC1=CCCCC1)C(=O)OC` (stereo not given in full), the inhibition is -7.06% (inactive).

Consider `O=C(CSc1ncccn1)N/N=C/c1ccc(OC2CSC2)cc1`, for which the inhibition is 0.1% (inactive).

Regarding `CCc1ccc(-c2nn(-c3cc(Cl)ccc3[N+](=O)[O-])c(=O)c3ccccc23)cc1`, the inhibition was 3.9% (inactive).

As to `CC(C)=C1SC(N2CCOCC2)=NC1=O`, the inhibition is -2.58% (inactive).

As for `Cc1c(C(=O)O)cccc1N1C(=O)Nc2ccccc2N1O`, the inhibition is 5.34% (inactive).

For `c1ccc(-c2nnc(CSc3nnc(-c4cccs4)o3)o2)cc1`, the inhibition is 39.4% (inactive).

Take `Clc1ccc(-c2nnc(CSc3nnc(-c4cccs4)o3)o2)cc1`: the inhibition was 12.5% (inactive).

For the compound `Cc1ccc(Nc2nc(CSc3n[nH]c(N)n3)cs2)cc1`, the inhibition was 9.31% (inactive).

`c1ccc(-c2nc(CSc3nnc(-c4cccs4)o3)cs2)cc1`: the inhibition is 2.37% (inactive).

Regarding `O=C(Nc1nc(-c2cccc3ccccc23)cs1)c1ccc2c(c1)S(=O)(=O)c1ccccc1C2=O`, the inhibition is 4.24% (inactive).

As for `Cc1cccc(NC(=S)N(Cc2cccs2)Cc2cc3cc(C)ccc3[nH]c2=O)c1`, the inhibition was 8.62% (inactive).

With `CC(=O)O/C(=C\c1cn(C(C)=O)c2ccccc12)C(=O)O`, the inhibition is 7.86% (inactive).

As to `COc1cc(OC)cc(-c2nnc(SCC(=O)N3CCCCC3)o2)c1`, the inhibition is 13.8% (inactive).

`CCCCN(CCCC)C(=O)CSc1nnc(-c2cc(OC)c(OC)c(OC)c2)o1`: the inhibition was 5.31% (inactive).

For the compound `O=C(CSc1nnc(COc2ccccc2)o1)N1CCN(c2ccccc2)CC1`, the inhibition is 7.79% (inactive).

`COc1cc(-c2nnc(SCC(=O)c3ccccc3)o2)cc(OC)c1OC`: the inhibition was -0.24% (inactive).

Regarding `CCOC(=O)CSc1nnc(-c2ccccc2)o1`, the inhibition is 27.1% (inactive).

As to `COc1cc(OC)cc(-c2nnc(SCC(=O)N3CCCC3)o2)c1`, the inhibition was 14.8% (inactive).

Turning to `CCOC(=O)CSc1nnc(-c2cccnc2)o1`, the inhibition was -8.92% (inactive).

Turning to `CCOC(=O)N1CCN(C(=O)CSc2nnc(Cc3ccccc3)o2)CC1`, the inhibition was 3.59% (inactive).

As for `Cc1ccc(C)n1-c1c(C(=O)NN)cnn1-c1ccccc1`, the inhibition was -0.22% (inactive).

`C=CCn1c(-c2cccnc2)n[nH]c1=S`: the inhibition was 4.66% (inactive).

In the case of `O=C1CCC/C(=N\NC(=O)COc2ccc(Cl)cc2)C1`, the inhibition was -2.69% (inactive).
